Hit rate of the full screen: of about 1,000 compounds, about 200 (20%) were called active. Cut-off read from the data, not from the text of the source: active = inhibition above about 55%; inactive = the rest. Not all results are given here. Results with a measured potency or affinity are listed apart.

Inhibition data for 27 compounds are collected here from PubChem BioAssay AID1878 (Sanford-Burnham Center for Chemical Genomics, 2009).

Chain of Dual specificity protein phosphatase 3 (Homo sapiens) (P51452 whole entry, looked up): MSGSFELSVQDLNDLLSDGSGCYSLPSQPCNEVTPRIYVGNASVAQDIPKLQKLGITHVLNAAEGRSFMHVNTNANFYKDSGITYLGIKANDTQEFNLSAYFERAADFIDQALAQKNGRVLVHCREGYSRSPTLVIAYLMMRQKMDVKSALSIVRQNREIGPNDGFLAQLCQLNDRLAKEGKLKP

The assay addresses Dual specificity protein phosphatase 3 (Homo sapiens) (UniProt P51452). The experiment in a line: VHR1 phosphatase inhibitors, biochemical (AID 1878). To be noted: recombinant VHR phosphatase, fluorogenic substrate; at 13.3 µM; stronger effect = higher value.
With `CC(C)OCCCNc1ncnc2c1nc1n2CCCC1`, the inhibition is -2.4% (inactive).
In the case of `COc1cccc(C2c3[nH]c4ccccc4c3C[C@H]3C(=O)N(CCCOC(C)C)CC(=O)N23)c1` (some centres not stated) it was 10.9% (inactive).
In the case of `CSc1ncc(C(=O)Nc2cc(C)ccc2C)c(C)n1` it was -5.1% (inactive); in that of `COC(=O)c1cc(S(=O)(=O)N2CCCCC2)c[nH]1`, 4.2% (inactive); in that of `O=C(c1cc(C2CC2)on1)N1CCCC(N2CCN(c3ccc(F)cc3)CC2)C1` (configuration not stated), 0.4% (inactive).
For the compound `O=C(CCC1CCN(Cc2ccc(Cl)cc2)CC1)NC1CC1`, the inhibition is -8.1% (inactive).
Regarding `COc1ccc(CCN(C)CC(O)COc2ccc(C(C)=O)cc2OC)cc1OC` (configuration not stated), the inhibition was -11.9% (inactive).
With `O=c1[nH]c(=O)c2nc3c4ccccc4c4ccccc4c3nc2[nH]1`, the inhibition is 80.4% (active).
In the case of `O=c1[nH]c2ccccc2nc1/C=C/c1ccc(Cl)cc1` it was 14.9% (inactive); in that of `CCOc1ccc(C(=S)N2CCCC2)c(OCC)c1`, -7.2% (inactive); in that of `COc1cc(NC(=O)CCc2nnc3ccc(N4CCCCC4)nn23)cc(OC)c1OC`, -6.5% (inactive).
The result for `COc1ccccc1N1CCN(C2CCCN(Cc3cc(F)cc(F)c3)C2)CC1` (configuration not stated) reads -2.1% (inactive).
The result for `CCN(C(=O)c1ccc(S(=O)(=O)N(C)C)cc1)C(C)C(=O)Nc1ccc(C)cc1` (configuration not stated) reads 5.9% (inactive); that for `Cc1ccc(NC(=O)CN2C(=O)S/C(=C\c3ccc(-c4cccc(C(=O)O)c4C)o3)C2=O)cc1C`, 84.7% (active); that for `Cc1ccc(S(=O)(=O)N(C)C)cc1NC(=O)CN1CCCC1`, -0.5% (inactive).
On to `CCCCCc1nnc(NC(=O)Cc2ccc([N+](=O)[O-])cc2)s1`, for which the inhibition is 4.4% (inactive).
The result for `COc1nc(C)cc(C)c1S(=O)(=O)c1ccccc1` reads 6.1% (inactive); that for `Nc1nc(-c2cc(O)ccc2[N+](=O)[O-])cc(-c2ccccc2)c1[N+](=O)[O-]`, 80.5% (active).
On to `O=C1CN(c2ccc(F)cc2)C(=S)N1c1ccccc1`, for which the inhibition was 4.8% (inactive).
In the case of `C/C(=N\NC(=O)c1nnn(-c2nonc2N)c1C)c1ccc(OCc2ccccc2)cc1`, the inhibition was 8.6% (inactive).
The result for `Nc1[nH]n2c(=O)cc(-c3ccccc3)nc2c1N=Nc1ccc2c(c1)OCO2` reads 98.8% (active); that for `NC(=O)c1ccc(NC(=O)CS(=O)(=O)c2cn(CC(=O)N3CCCC3)c3ccccc23)cc1`, -13.4% (inactive); that for `Cc1cccc(NC(=O)c2cc(-c3ccc(C)c(C)c3O)n[nH]2)c1`, 8.4% (inactive).
Turning to `O=C(c1ccccc1)C1CCN(C(=O)c2ccc(Cl)cc2)CC1`, the inhibition is -17.9% (inactive).
Turning to `O=C(Nc1c(C(=O)N2CCC(N3CCCCC3)CC2)oc2ccccc12)c1ccc(F)cc1`, the inhibition is -2.2% (inactive).
With `Cc1occc1C(=O)N1CCCC(CCC(=O)NCc2ccc(F)c(F)c2)C1` (configuration not stated), the inhibition was -8.6% (inactive).
For the compound `CNS(=O)(=O)c1cn(CC(=O)NCc2ccc(N(C)C)cc2)cc1S(=O)(=O)NC`, the inhibition was 5.7% (inactive).
